# CaV13 FRET inh: Disruptors of the CACNA1D IQ motif to Ca2+-dependent inactivation inhibitor domain association, primary screening, Förster resonance energy transfer in intact living …; HEK cells, CFP/YFP FRET ICDI-IQ, plate reader, 10 min; percent FRET-ratio fall versus neutral wells; inhibition, % at 12.3 µM; 340,000 compounds, 0.098% hits;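 active means mean replicate inhibition of at least 30% and at least 1% of replicates passing that level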;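 further: 0% = median of the neutral control wells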
# DSG3 Ab inh: inhibitors of pemphigus antibody binding to human desmoglein-3; DSG3-coupled beads, scFv-anti-DSG3-GFP binding, flow cytometry; active compounds read low; binding (percent of control), % at 10 µM; 310,000 compounds, 0.48% hits;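 active means binding more than 3 SD below its plate's average and above zero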;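 further: hits lower antibody fragment binding to DSG3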
# ATG4B inh: ATG4B (human) cysteine protease inhibition; Q9Y4P1; ATG4B cleavage of LC3-PLA2, NBD-HPC fluorescence, 1 h; inhibition, % at 8.33 µM; 340,000 compounds, 0.51% hits; AID 504462; in the data active means inhibition above about 40%
# Vif imaging: HIV Vif inhibition | HEK293T cells, Vif self-association by quenched fluorescence, imaging, 24 h | inhibition, % at 7.49 µM | 340,000 compounds, 0.35% hits | AID 602346; in the data active means inhibition above about 50%, passing the limit was not always enough
# Glyco luc inh: blocks N-linked glycosylation in D54 reporter cells | D54 ERlucT glycosylation luciferase reporter, 24 h; percent of 100 nM tunicamycin response | reporter increase, % at 12.5 µM | 360,000 compounds, 0.23% hits | AID 588692;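 active means mean luciferase reporter signal, scaled so untreated is 0 and the glycosylation-blocking control 100, at or above a set limit in every replicate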;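 further: luciferase carries N-glycosylation sites so blocking glycosylation raises the light; 0% = median of neutral control wells and 100% = median of 100 nM tunicamycin wells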
# NSD2 HMT inh: blocks human histone methyltransferase NSD2; O96028; NSD2 peptide methylation, AlphaScreen, 120 min; inhibition, % at 12.5 µM; 310,000 compounds, 0.54% hits; in the data active means inhibition above about 50%
# AlphaScreen art: interferes with AlphaScreen signal, flagging NSD2 false positives. AlphaScreen artifact counterscreen, preloaded methylated H4 peptide. AC35, µM (doses to about 10 µM), for inactives: at the top dose activity change, negative = signal loss. 1,500 compounds, 9.4% hits. shares compounds with NSD2 HMT inh; call rule not given here
# * = called active by the depositor; ? = inconclusive; nt = not tested or not shown. A selection: hits, their analogues and other compounds. The true share with any hit is near 1.9%.
SMILES,CaV13 FRET inh,DSG3 Ab inh,ATG4B inh,Vif imaging,Glyco luc inh,NSD2 HMT inh,AlphaScreen art
Cc1ccc(NC(=O)c2sc(N)nc2-c2ccccc2)cc1C,13.1,83.4,-10.4,-0.6,-1.6,-3.6,nt
Cc1ccc(C(=O)NC2(O)C(=O)c3ccccc3C2=O)cc1C,-4.0,105.5,-5.8,-0.8,0.1,110.3*,3.1%
CCCC(=O)Nc1cc(C)cn(Cc2c(F)cccc2Cl)c1=O,-5.9,117.4,0.8,-3.3,0.9,75.8*,-7.6%
CCOC(=O)c1c(NC(=O)CSc2nnc(C)c(=O)[nH]2)sc2c1CCCC2,nt,nt,38.2,-8.7,1.9,2.3,nt
CC(C)CN(C(=O)COC(=O)c1ccc([N+](=O)[O-])s1)c1c(N)n(Cc2ccccc2)c(=O)[nH]c1=O,-6.6,106.2,-15.8,-2.5,10.4,65.2*,-1.2%
COC(=O)c1ccc(Sc2ccc(C)cc2)c(N)c1,-7.2,85.6,-1.9,7.3,-1.1,-2.0,nt
CC1CN(c2nc3c(c(=O)n(Cc4ccc(Cl)cc4)c(=O)n3C)n2C)CC(C)O1 (stereo not drawn),-5.6,94.8,0.3,-10.5,2.4,116.0*,-1.1%
Cc1ccc(C(=O)OCC(=O)N2CCC(Cc3ccccc3)CC2)cc1N,-9.4,94.5,-3.3,12.1,-4.6,-1.2,nt
CCOC(=O)c1c(C)[nH]c(C)c1C(=O)COc1ncnc2ccccc12,-3.5,101.4,3.1,0.0,1.3,-0.5,nt
CCOC(=O)N/N=C/c1cn(CCCOc2ccccc2)c2ccccc12,-5.5,96.6,31.0,-17.8,-7.3,-2.4,nt
CC(C)(C)C(=O)Cn1ncc(N2CCOCC2)c(Cl)c1=O,-6.0,90.2,2.3,-10.7,-0.9,-6.8,nt
Cc1cc(C(=O)COc2cccc(-n3cnnn3)c2)c(C)n1-c1ccccc1,nt,99.8,-2.0,-20.0,-5.1,56.0*,-0.9%
CC(C)(C)c1ccc(C(=O)N2CCNCC2)cc1,-5.2,96.4,-6.2,7.7,0.8,-3.0,nt
CCOC(=O)c1sc(NC(=O)COc2ccc3c(c2)OCO3)nc1C,-7.2,100.6,2.0,6.8,-0.9,114.0*,-1.6%
N#Cc1c(NC(=O)c2ccc(Br)o2)n(-c2ccccc2)c2nc3ccccc3nc12,-1.2,88.2,13.0,11.6,1.0,177.2*,0.6%
O=C(c1ccc(S(=O)(=O)N2CCOCC2)cc1)N(c1cccc(Cl)c1)C1C=CS(=O)(=O)C1 (stereo not drawn),-2.4,92.0,-7.3,1.9,1.2,83.2*,-6.2%
C/C(=N\NC(=O)Cc1ccc(Cl)cc1)c1ccc(F)cc1,-6.0,108.3,-0.7,-5.8,0.0,-1.8,nt
CCCCCCC[C@@H](C/C=C/CCC(=O)N(C)C/C(=C/Cl)C/C(=C\C(=O)N1C[C@H](O)CC1=O)OC)OC,-4.2,121.0,-13.2,0.2,0.1,nt,nt
CCC(C)NCCCOc1cc(Cl)ccc1Cl (stereo not drawn),-4.4,nt,-15.5,7.2,-0.1,52.5*,-1.3%
CCOc1ccccc1NCc1nnc(-c2ccccc2)o1,-3.4,109.5,-6.3,-0.6,1.6,65.6*,-1.9%
Cc1cccn2c(=O)c3cc(C#N)c(=N)n(Cc4cccnc4)c3nc12,0.4,104.3,-6.3,16.7,1.3,-0.6,nt
O=C(CSc1nnc(-c2cccnc2)s1)Nc1ccc(Cl)c(C(=O)O)c1,nt,nt,nt,nt,nt,0.4,nt
CCOC(=O)C1C(c2ccc(O)c(O)c2)NC(=S)NC1(O)C(F)(F)F (stereo not drawn),-5.5,108.0,2.2,-4.3,3.8,-0.6,nt
CNCc1ccccc1OCc1ccc(F)cc1,6.0,106.0,-3.0,-2.0,-1.6,59.6*,-3.5%
O=C(Nc1cccc(C(=O)O)c1)/C(=C\c1ccc2c(c1)OCO2)NC(=O)c1ccco1,-1.5,97.8,-0.6,-14.6,0.6,-3.7,nt
SMILES,CaV13 FRET inh,DSG3 Ab inh,ATG4B inh,Vif imaging,Glyco luc inh,NSD2 HMT inh,AlphaScreen art
CCC(C)NCCCCOc1ccc(Cl)cc1C (stereo not drawn),-20.0,101.7,-9.4,-8.2,-1.1,60.5*,-4.8%
NC(=O)c1oc2ccc(Cl)cc2c1N,nt,104.1,-0.1,4.7,0.1,94.7*,-1.9%
CC(=O)c1cccc(S(=O)(=O)NCC(C)(C)N2CCOCC2)c1,-3.1,96.1,-4.1,20.8,-0.3,-3.6,nt
CCOC(=O)C(Cc1c(F)cccc1Cl)c1ccno1 (stereo not drawn),5.5,100.7,18.3,-9.9,1.6,0.0,nt
Cc1cccc2c(N=NC(=O)c3ccc(NS(=O)(=O)c4cccs4)cc3)c(O)[nH]c12,-15.4,98.7,-4.2,8.7,-1.2,63.7*,-8.4%
O=C1C=CC(=O)c2c(O)c(N3CCN(CCO)CC3)c(Cl)c(O)c21,-7.7,63.2,31.4,127.4*,-19.0,103.2*,-4.6%
Cc1cc(Cl)ccc1OCCCC(=O)N1CCOCC1,-4.5,102.4,-5.7,22.3,1.3,71.8*,1.3%
CN(CC(=O)Nc1ccccc1C(F)(F)F)C(=O)Cc1ccc(S(=O)(=O)N2CCOCC2)s1,-5.9,103.3,-1.2,2.8,1.0,-0.8,nt
O=C1C=C(Nc2ccccc2O)c2ccccc2C1=O,-9.9,94.2,10.9,-6.2,-17.6,94.4*,-0.5%
NS(=O)(=O)c1ccc(N/N=C/c2ccncc2)cc1,-4.0,133.8,-8.5,13.4,3.2,127.9*,-2.7%
O=C(C=Cc1ccccc1Cl)c1ccccc1,-15.8,95.1,0.4,3.7,10.3,-4.7,nt
Cc1c(CCOC(=O)c2ccc(Cl)cc2Cl)sc[n+]1CC(=O)c1ccccc1,-7.7,100.6,3.0,-5.8,0.7,26.4,nt
COc1ccccc1CNC(=O)C1CCN(C(=O)c2sccc2-n2cccc2)CC1,-3.9,101.6,8.1,5.1,1.4,23.1,nt
Cn1c(N)c(C#N)c2c(c1=S)CSC(C)(C)C2,nt,104.5,-16.0,30.8,-0.8,50.7*,-2.4%
COc1ccc(CC(=O)Nc2ccc(-c3noc(-c4ccc(Cl)cc4)n3)cc2)cc1,-7.2,98.0,-7.4,?,1.2,0.9,nt
COc1ccc(/C=C2\SC(=S)N(C(Cc3ccccc3)C(=O)O)C2=O)cc1 (stereo not drawn),9.1,96.7,16.4,3.7,3.3,13.3,nt
O=C(Cc1csc(N2CCOCC2)n1)N/N=C/c1ccc(O)c(O)c1O,6.8,98.8,-5.6,-1.1,-1.7,76.7*,-8.6%
O=C1C=C(Nc2cccnc2)c2ccccc2C1=O,-5.5,94.6,7.3,1.6,-9.9,98.8*,0.4%
O=C1C=C(Nc2ccc(F)cc2)c2ccccc2C1=O,-4.6,118.4,-13.5,5.4,-11.4,5.6,nt
Cc1ccc2nc3c(cc(C#N)c(=O)n3-c3nccs3)c(=O)n2c1,29.7,?,-11.3,15.9,3.6,-0.4,nt
CN(C(=O)CN1C(=O)NC(C)(c2cccc(Br)c2)C1=O)C1CCCCC1 (stereo not drawn),-2.3,106.5,-9.4,11.5,1.1,-0.2,nt

# Screening data from PubChem.
